Assay outcomes: PubChem BioAssay, National Center for Advancing Translational Sciences (NCATS)
VDR inhibitor: inhibitors of human vitamin D receptor; Potency, µM, for inactives: max response, negative = inhibition, actives largely listed as inhibitors; VDR-SRC2-3 peptide fluorescence polarization, 2 h; 400,000 compounds, 0.93% hits; also: % is scaled to controls: 0 for no effect and ±100 for the full control effect
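Signal is fluorescence polarization, reporting how far test compounds block the interaction of VDR with the SRC2-3 coregulator peptide after a 2 h room-temperature incubation.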
Sfp inh: Sfp phosphopantetheinyl transferase inhibition | Biochemical Sfp PPTase activity, qHTS | 310,000 compounds, 3.5% hits | Potency, µM, for the others: largest response in the series, negative = inhibition, usual class: inhibitors | Q9F4F7;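 also: the enzyme is Sfp with the accession as filed and its product quenches rhodamine fluorescence; 0% = enzyme reaction without inhibitor and -100% = no enzyme wells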
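Fluorescence-quenching assay: 15 nM Sfp-PPTase preincubated 15 min at room temperature with compound, then 5 uM rhodamine-CoA and 12.5 uM BHQ-2-labelled YbbR peptide added. Fluorescence (ex 525/em 598 nm) read at start and after 30 min; difference gives rate.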
GRP78 ERSR act: inducers of ER stress response in human glioma cells; U87-MG GRP78 promoter luciferase reporter, 16 h; Potency, µM, without a hit: at the top dose activation, usual class: activators; 420,000 compounds, 0.02% hits; AID 602332; also: series mostly up to about 76 µM; % of control where 0% means no effect; nearly all actives have a fitted effect of over 35% in size
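Stably transfected U87-MG glioma cells carrying a GRP78-based luciferase sensor; 16 h compound incubation. Luminescence end-point read 10 min after Bright-Glo addition at room temperature.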
G9a block: blocks human histone lysine methyltransferase G9a; Q96KQ7; G9a H3K9 monomethylation, AlphaScreen, 2 h; Potency, µM (highest dose often 102 µM), without a hit: at the highest dose activity, negative = inhibition, actives largely listed as inhibitors; 350,000 compounds, 8.8% hits; AID 504332; also: % is scaled to controls: 0 for no effect and ±100 for the full control effect; nearly all actives have a fitted effect of over 75% in size
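Chemiluminescent proximity detection of H3K9 monomethylation, read after 10 min bead incubation in the dark. Reaction: 20 nM G9a, 500 nM biotin-H3K9 peptide, 20 uM SAM cofactor, 2 h, room temperature, following 15 min enzyme-compound preincubation.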
ALOX12 inh: ALOX12 (human) lipoxygenase inhibition; P18054; purified 12hLO, xylenol orange hydroperoxide absorbance; Potency, µM (top dose mostly 108 µM), for the others: top-dose activity change, negative = inhibition, most hits filed as inhibitors; 580,000 compounds, 1.1% hits; AID 1671190; also: % is scaled to controls: 0 for no effect and ±100 for the full control effect
Target sequence (P18054 whole entry, looked up): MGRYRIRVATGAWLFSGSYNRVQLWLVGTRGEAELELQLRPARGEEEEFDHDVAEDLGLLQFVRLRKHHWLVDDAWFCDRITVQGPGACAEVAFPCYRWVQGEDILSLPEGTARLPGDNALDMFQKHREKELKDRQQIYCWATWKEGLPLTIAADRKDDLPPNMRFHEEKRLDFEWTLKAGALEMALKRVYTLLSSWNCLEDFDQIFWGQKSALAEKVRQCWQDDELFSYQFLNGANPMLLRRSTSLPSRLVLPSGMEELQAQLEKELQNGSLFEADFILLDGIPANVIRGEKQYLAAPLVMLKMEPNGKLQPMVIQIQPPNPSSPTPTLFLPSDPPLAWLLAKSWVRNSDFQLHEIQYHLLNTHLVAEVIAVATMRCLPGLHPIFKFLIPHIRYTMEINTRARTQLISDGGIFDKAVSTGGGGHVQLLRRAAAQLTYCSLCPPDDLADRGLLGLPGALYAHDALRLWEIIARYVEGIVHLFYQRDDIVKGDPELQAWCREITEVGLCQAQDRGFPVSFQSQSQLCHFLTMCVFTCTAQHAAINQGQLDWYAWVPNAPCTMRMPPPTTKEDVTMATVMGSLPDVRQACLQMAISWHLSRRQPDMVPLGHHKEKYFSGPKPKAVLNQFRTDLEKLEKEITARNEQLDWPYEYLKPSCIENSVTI
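Hydroperoxide product was detected by ferrous iron/xylenol orange as the 573 to 405 nm absorbance ratio. Arachidonic acid at 40 uM (final) was turned over for 30 min at room temperature by 150 nM human 12hLO, pH 7.0 Hepes buffer, after 15 min compound preincubation.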
Active calls of the source: *; u = inconclusive; x = not tested or not shown; [ ] = dose if it differs, or a comment. The entries come from a sample that favours hits as a whole. Calls follow the shape of the dose curve; as a rule, active = well fitted curve in the direction sought with a large enough effect; inconclusive = small, poorly fitted or top-dose-only effect, or another doubt; inactive = no such curve, though single readings can be large; an effect the other way counts as inactive or inconclusive. Potency is read from the fitted curve at half-maximal effect.

SMILES	VDR inhibitor	Sfp inh	GRP78 ERSR act	G9a block	ALOX12 inh
Oc1c(C=NCc2ccc(F)cc2)[nH]c2ccc(Br)c(Cl)c12	x	-17%	x	u	13µM*
COc1ccc(-c2nc(C3CC3)nc3c2CCN(Cc2cccc4ccccc24)CC3)cc1	x	x	x	x	2%[6.33 µM]
O=C(CCCl)Nc1nc2c(s1)CCc1ccccc1-2	3%	u	-8%	50µM*	24%
CCOc1ccc(C2C(C(=O)Nc3ccc(F)cc3)=C(C)NC3=C2C(=O)CC(C)(C)C3)cc1 (stereo not drawn)	x	x	x	x	-26%
CN(C)CCNC(=O)NC1CCCCC1	22%	0%	-5%	-10%[59 µM]	1%
Cc1ccc(Cn2c(-c3ccccc3)nc3ccccc32)cc1	5%	x	-2%	5%[59 µM]	-5%
Cc1cccc(Oc2c(C(F)(F)F)oc3cc(OC(=O)c4cncc(Br)c4)ccc3c2=O)c1	x	x	x	x	8.9µM*
COc1cccc(-c2nccc(NCc3cccs3)n2)c1	u	79µM*	-7%	-2%[0.501 µM]	-42%
COc1ccccc1N1CCN(C(=O)C2N(C(C)C)C(=O)C23CCCCC3)CC1 (stereo not drawn)	x	x	x	x	21%
CN(CC(=O)Nc1ccc(Cl)c(Cl)c1)CC(=O)N1CCCCCC1	x	x	-5%	x	4%
CCCCn1c(NS(=O)(=O)c2ccccc2)c(S(=O)(=O)c2ccc(C)cc2)c2nc3ccccc3nc21	50µM*	-3%	-1%	1%[59 µM]	u
CCN(CC)S(=O)(=O)c1ccc(NC(=O)CNC2CCCCC2)cc1	-10%	-23%	-6%	25µM*	u
CC1=CC(C)(C)Nc2cc(C)c(C)cc21	-8%	u	-2%	32µM*	u
CC(=O)Nc1sc2c(c1C#N)CCCC2	1%	6%	3%	7%[59 µM]	0%
CCn1c(SCC(=O)Nc2nc(-c3ccc(C)cc3)cs2)nnc1-c1ccccc1	10%	1%	-1%	-20%	-10%
Cn1ccccc1=S	x	x	x	x	5%
Cc1csc(=Nc2ccccc2)n1Cc1ccco1	-5%	-20%	-1%	40µM*	u
CCOc1ccc(-c2csc(NNC3=NCCCCC3)n2)cc1	u	10µM*	2%	7.9µM*	u
Cc1cccnc1NC(=O)c1ccc2nc(N)sc2c1	7%	-16%	4%	40µM*	5%
CCOc1ccc(NC(=O)NCc2ccc3c(c2)OCO3)cc1	-2%	-1%	-1%	24%	4%
COc1cc(-c2n[nH]c(=S)n2-c2cccc(C(F)(F)F)c2)cc(OC)c1OC	-16%	-20%	-2%	u	u
Cc1ccc(C)c(N(C(=O)c2snc(C(N)=O)c2N)C(C(=O)NCC2CCCO2)c2cccs2)c1 (stereo not drawn)	79µM*	2%	-1%	12%	28%
CCOC(=O)c1ccc(S(=O)(=O)Nc2ccc(N3CCOCC3)cc2)cc1	-15%	11%	-4%	79µM*	-12%
O=C(c1ccc(N2CCCN(Cc3ccc(Cl)cc3)C2=O)cc1)N1CCOCC1	x	x	x	x	0%
Cn1ccc(NC(=O)CCc2ncc(-c3ccc(Cl)cc3)o2)n1	x	x	x	x	34%
SMILES	VDR inhibitor	Sfp inh	GRP78 ERSR act	G9a block	ALOX12 inh
CC(C)(C)SCC(=O)NN=C(c1ccccc1)c1ccccc1	x	x	x	x	-15%
Cc1cc([N+](=O)[O-])c(C)cc1-c1ccc(/C=N/NC(=O)c2cccnc2)o1	u	-20%	-2%	45µM*	2%
O=C(COc1ccc(Br)cc1Cl)NC(=S)N1CCc2ccccc21	4%	0%	2%	15%[59 µM]	-18%
O=S(=O)(c1ccc2ccccc2c1)N1CCOCC1	-24%	16%	-3%	-5%	-2%
NC(N)=Nc1nc(-c2ccccc2)c2ccccc2n1	7%	50µM*	-9%	-24%	u
Cc1ccc(NC(=O)c2nc3ccccc3nc2N2CCOCC2)c(Cl)c1	x	x	x	x	14%
